Laboratory results taken from PubChem BioAssay AID1159580 (chemical genetic matrix, 2015).
The whole screen tested about 5,500 compounds, of which about 2,000 (36%) were called active. Not shown: some 18% with an inconclusive outcome. No stated cut-off is given here; in the data, active means normalized growth mostly below about 0.91 (no sharp cut-off); inconclusive means no clear call, values can overlap the other calls; inactive means mostly above about 0.92. The list shows a part of the results. Where a SMILES comes first, the peptide text is derived from it. The star is where a group is joined. Cbz = O=C(OCc1ccccc1)*

Experiment: chemical genetic growth profiling, strain panel (AID 1159580);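 further: tested at 20 µM; growth read once vehicle control cultures reached saturation at 30 °C; 1 = growth at the plate median or of vehicle wells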
Details: S. cerevisiae deletion strains, growth OD
[1] = locus YAL040C, strain CLN3, stronger effect = lower value
[2] = locus YCL061C, strain MRC1 (second series), stronger effect = lower value
[3] = locus YDR363W, strain ESC2, stronger effect = lower value
[4] = locus YER002W, strain NOP16, stronger effect = lower value
[5] = locus YMR263W, strain SAP30, stronger effect = lower value
[6] = locus YMR307W, strain GAS1, stronger effect = lower value
[7] = locus YNL175C, strain NOP13, stronger effect = lower value
[8] = locus YNL197C, strain WHI3, stronger effect = lower value
[9] = locus YNL224C, strain SQS1, stronger effect = lower value
[10] = locus YNL322C, strain KRE1, stronger effect = lower value
[11] = locus YOR083W, strain WHI5 (second series), stronger effect = lower value
[12] = locus YHR030C, strain SLT2, stronger effect = lower value
[13] = locus YHR079C, strain IRE1, stronger effect = lower value
[14] = locus YJL095W, strain BCK1, stronger effect = lower value
[15] = locus YJR066W, strain TOR1, stronger effect = lower value
[16] = locus YLR113W, strain HOG1, stronger effect = lower value
[17] = locus YNL183C, strain NPR1, stronger effect = lower value
[18] = locus YOR231W, strain MKK1, stronger effect = lower value
[19] = locus YPL256C, strain CLN2, stronger effect = lower value
[20] = locus YAL013W, strain DEP1, stronger effect = lower value
[21] = locus YGR229C, strain SMI1, stronger effect = lower value
[22] = locus YJR075W, strain HOC1, stronger effect = lower value
[23] = locus YPL055C, strain LGE1, stronger effect = lower value
[24] = locus YGR078C, strain PAC10, stronger effect = lower value
[25] = locus YPL241C, strain CIN2, stronger effect = lower value
[26] = locus YDR150W, strain NUM1, stronger effect = lower value
[27] = locus YCL061C, strain MRC1, stronger effect = lower value
[28] = locus YBR229C, strain ROT2, stronger effect = lower value
[29] = locus YDL101C, strain DUN1, stronger effect = lower value
[30] = locus YEL061C, strain CIN8, stronger effect = lower value
[31] = locus YHR087W, strain rtc3, stronger effect = lower value
[32] = locus YJR043C, strain POL32, stronger effect = lower value
[33] = locus YKL190W, strain CNB1, stronger effect = lower value
[34] = locus YLR039C, strain RIC1, stronger effect = lower value
[35] = locus YLR058C, strain SHM2 (second series), stronger effect = lower value
[36] = locus YLR085C, strain ARP6, stronger effect = lower value
[37] = locus YLR262C, strain YPT6, stronger effect = lower value
[38] = locus YML094W, strain GIM5, stronger effect = lower value
[39] = locus YMR219W, strain ESC1, stronger effect = lower value
[40] = locus YNL153C, strain GIM3, stronger effect = lower value
[41] = locus YNL298W, strain CLA4 (second series), stronger effect = lower value
[42] = locus YNR030W, strain Alg12, stronger effect = lower value
[43] = locus YPR135W, strain CTF4, stronger effect = lower value

Measured: normalized growth

CC(C)[C@H](NC(=O)OCc1ccccc1)C(=O)N[C@H](C=O)Cc1ccccc1 (Cbz-Val-Phe-aldehyde)
inactive: [1] 0.961 | [2] 1 | [3] 1.04 | [4] 0.993 | [5] 0.976 | [6] 1.02 | [7] 0.969 | [8] 0.969 | [9] 0.996 | [10] 1 | [11] 0.997

CC(=O)NC(Cc1ccccc1)C(=O)O (stereo not drawn)
inactive: [12] 0.979 | [13] 0.984 | [14] 0.985 | [15] 0.91 | [16] 1.02 | [17] 0.89 | [18] 0.997 | [19] 0.984

Cc1ccc(S(=O)(=O)N[C@@H](CCCCN)C(=O)CCl)cc1
inactive: [20] 1.02 | [1] 1.04 | [2] 1.01 | [3] 1.05 | [4] 1.02 | [21] 0.962 | [22] 0.995 | [5] 1.01 | [6] 1.01 | [7] 1.01 | [8] 1.02 | [9] 1.01 | [10] 1.02 | [11] 1.01 | [23] 1.03

O=C(NC(Cc1ccccc1)C(=O)CCl)OCc1ccccc1 (stereo not drawn)
inactive: [1] 1.03 | [2] 0.979 | [3] 1.02 | [24] 0.98 | [22] 0.913 | [10] 0.999 | [25] 0.992
active: [4] 0.549 | [21] 0.28 | [7] 0.707 | [8] 0.874 | [9] 0.784 | [11] 0.687

Cc1ccc(S(=O)(=O)N[C@@H](Cc2ccccc2)C(=O)CCl)cc1
inactive: [1] 0.932 | [2] 0.987 | [26] 0.998 | [3] 1 | [22] 0.959 | [5] 0.993 | locus YNL128W, strain TEP1, stronger effect = lower value 0.955 | [9] 0.954 | [10] 1.01 | [11] 0.957 | [23] 0.983
active: [4] 0.904 | [6] 0.896 | [7] 0.902 | [8] 0.892

COC(=O)[C@H](Cc1ccccc1)NC(=O)[C@@H](N)CC(=O)O (H-Asp-Phe-OMe)
inactive: locus YAL021C, strain ccr4, stronger effect = lower value 1.01 | locus YAL026C, strain drs2, stronger effect = lower value 1.01 | locus YAL030W, strain snc1, stronger effect = lower value 1 | locus YBL061C, strain skt5, stronger effect = lower value 1.02 | locus YBR009C, strain hhf1, stronger effect = lower value 1.02 | locus YBR023C, strain chs3, stronger effect = lower value 1.02 | locus YBR171W, strain sec66, stronger effect = lower value 1.02 | locus YBR231C, strain swc5, stronger effect = lower value 1.03 | locus YBR279W, strain paf1, stronger effect = lower value 1.02 | locus YCL011C, strain gbp2, stronger effect = lower value 1.02 | locus YCL016C, strain dcc1, stronger effect = lower value 1.01 | [27] 1.01 | locus YCL069W, strain vba3, stronger effect = lower value 1.02 | locus YCR088W, strain abp1, stronger effect = lower value 1.01 | locus YDL005C, strain med2, stronger effect = lower value 1 | locus YDL040C, strain nat1, stronger effect = lower value 1.01 | locus YDR001C, strain nth1, stronger effect = lower value 1.02 | locus YDR069C, strain doa4, stronger effect = lower value 1.02 | locus YDR137W, strain rgp1, stronger effect = lower value 1.01 | locus YDR159W, strain sac3, stronger effect = lower value 1.02 | locus YDR195W, strain ref2 1.01 | locus YDR297W, strain sur2, stronger effect = lower value 1.02 | locus YDR334W, strain swr1, stronger effect = lower value 1.01 | locus YDR335W, strain msn5, stronger effect = lower value 1.02 | locus YDR392W, strain spt3, stronger effect = lower value 0.958 | locus YEL003W, strain gim4, stronger effect = lower value 1.02 | locus YEL037C, strain rad23, stronger effect = lower value 1.02 | locus YEL061C, strain CIN8 (second series), stronger effect = lower value 1.01 | locus YER015W, strain faa2, stronger effect = lower value 1.01 | locus YER016W, strain bim1, stronger effect = lower value 1.01 | locus YER111C, strain swi4, stronger effect = lower value 1.02 | locus YER155C, strain BEM2 (second series), stronger effect = lower value 1.03 | locus YFR010W, strain ubp6, stronger effect = lower value 1.02 | locus YGL167C, strain pmr1, stronger effect = lower value 1.02 | locus YGL173C, strain kem1, stronger effect = lower value 1.01 | locus YGL227W, strain vid30, stronger effect = lower value 1.02 | locus YGL240W, strain doc1, stronger effect = lower value 1.04 | locus YGL253W, strain hxk2, stronger effect = lower value 1 | locus YHR013C, strain ard1, stronger effect = lower value 1.01 | locus YHR027C, strain rpn1, stronger effect = lower value 1.02 | [12] 1.02 | [13] 1.02 | locus YHR142W, strain chs7, stronger effect = lower value 1.01 | locus YJL092W, strain hpr5, stronger effect = lower value 1.02 | locus YJL095W, strain BCK1 (second series), stronger effect = lower value 1.02 | [14] 0.978 | locus YJL115W, strain asf1, stronger effect = lower value 1.02 | locus YJL129C, strain trk1, stronger effect = lower value 1.01 | locus YJL154C, strain vps35, stronger effect = lower value 1.02 | locus YJL164C, strain tpk1, stronger effect = lower value 0.999 | locus YJL166W, strain qcr8, stronger effect = lower value 1.03 | [15] 0.961 | locus YKL160W, strain elf1, stronger effect = lower value 1.02 | locus YKR026C, strain gcn3, stronger effect = lower value 1.02 | locus YKR091W, strain srl3, stronger effect = lower value 1.02 | locus YLL001W, strain dnm1, stronger effect = lower value 1.01 | locus YLL026W, stronger effect = lower value 1.02 | locus YLL041C, strain sdh2, stronger effect = lower value 1.02 | locus YLR027C, strain aat2, stronger effect = lower value 1.02 | [16] 0.969 | locus YLR221C, strain rsa3, stronger effect = lower value 0.998 | locus YLR258W, strain gsy2, stronger effect = lower value 1.02 | locus YLR262C, strain YPT6 (second series), stronger effect = lower value 1.02 | locus YLR320W, strain mms22, stronger effect = lower value 1.01 | locus YLR342W, strain FKS1, stronger effect = lower value 1.03 | locus YLR357W, strain rsc2, stronger effect = lower value 1.03 | locus YLR370C, strain arc18, stronger effect = lower value 1.01 | locus YLR384C, strain iki3, stronger effect = lower value 1.02 | locus YML120C, strain ndi1, stronger effect = lower value 1.01 | locus YMR058W, strain fet3, stronger effect = lower value 1.02 | locus YMR125W, strain sto1, stronger effect = lower value 1.01 | locus YMR129W, stronger effect = lower value 1.02 | locus YMR205C, strain PFK2, stronger effect = lower value 1.02 | locus YMR231W, strain pep5, stronger effect = lower value 1.03 | locus YNL071W, strain lat1, stronger effect = lower value 1.02 | [17] 0.96 | locus YNL209W, strain ssb2, stronger effect = lower value 1.01 | locus YNL248C, strain rpa49, stronger effect = lower value 1 | locus YNL322C, strain KRE1 (second series), stronger effect = lower value 1.02 | locus YNR049C, strain mso1, stronger effect = lower value 1.02 | locus YOR001W, strain rrp6, stronger effect = lower value 1.01 | locus YOR070C, strain gyp1, stronger effect = lower value 1.01 | locus YOR080W, strain dia2, stronger effect = lower value 1.02 | locus YOR083W, strain WHI5, stronger effect = lower value 1.02 | locus YOR106W, strain vam3, stronger effect = lower value 1.03 | [18] 1.02 | locus YOR265W, strain rbl2, stronger effect = lower value 1.01 | locus YOR270C, strain vph1, stronger effect = lower value 1.05 | locus YOR290C, strain snf2, stronger effect = lower value 0.995 | locus YPL051W, strain arl3, stronger effect = lower value 1.03 | locus YPL078C, strain atp4, stronger effect = lower value 1.02 | locus YPL106C, strain sse1, stronger effect = lower value 1.03 | locus YPL240C, strain hsp82, stronger effect = lower value 1.01 | [19] 1.02

Cc1cc(C)c(CSCCNC(=O)Nc2ccc(F)cc2F)c(C)c1
active: [36] 1.28 [resistant]
inactive: [20] 1.02 | [28] 1.01 | [27] 1.03 | [29] 1.03 | locus YDL134C, strain PPH21, stronger effect = lower value 1.01 | [26] 0.942 | [30] 1.01 | [24] 1.03 | [21] 1.02 | [12] 1.08 | [31] 1.02 | locus YJL187C, strain SWE1, stronger effect = lower value 1.03 | [32] 1.02 | [22] 1.03 | [33] 1.02 | [34] 1.05 | [35] 1.02 | [37] 1.03 | [38] 1.04 | [39] 1.01 | [5] 0.937 | [6] 1.29 | [40] 1.01 | [41] 1.03 | [10] 1.02 | [42] 1.04 | locus YOL006C, strain TOP1, stronger effect = lower value 1.18 | [23] 0.908 | [25] 1.13 | [43] 1.11

CSc1nsc(SC)c1C(=O)NC(=O)Nc1ccc(F)cc1F
inactive: [20] 1.01 | [28] 1.01 | [29] 1.04 | [26] 1.04 | [30] 1.01 | [24] 1.01 | [21] 1.02 | [12] 1.1 | [31] 1.02 | [32] 1.01 | [22] 1.01 | [33] 1.02 | [34] 1.03 | [35] 1 | [36] 1.02 | [37] 1 | [38] 1.08 | [39] 1 | [5] 0.993 | [40] 1.01 | [41] 1.04 | [10] 1.02 | [42] 1.03 | [23] 1.08 | [25] 1.07 | [43] 1.07
